Experimental data from PubChem BioAssay AID504834 (National Center for Advancing Translational Sciences (NCATS), 2011).
The campaign covered roughly 320,000 compounds. About 22,000 (6.9%) were called active. A call without a number means that no potency is given here. About 27% were inconclusive and are not listed. Calls come from the whole dose curve; as a rule, active = well fitted inhibition curve with a large enough effect; inconclusive = small, poorly fitted or top-dose-only effect, or another doubt; inactive = no such curve, though single readings can be large or run the other way. For the sample, actives were picked, then their nearest neighbours and some compounds at random.

Experiment: Primary qHTS for delayed death inhibitors of the malarial parasite plastid, 96 hour incubation
Conditions: P. falciparum luciferase reporter growth; series mostly up to 28.7 µM
How it was run: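 P. falciparum expressing integrated firefly luciferase, in erythrocytes at 2% hematocrit, 0.05% parasitemia, incubated with compounds 96 h at 37 C, 5% CO2. Growth inhibition read as loss of luminescence; two-generation exposure targets delayed-death apicoplast inhibitors.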
Potency is the fitted concentration of half-maximal effect.

Row | Compound | Potency
1 | CCCN1CCN(CCCNC(=O)CN2C(=O)COc3ccccc32)CC1 | inactive
2 | O=C(Nc1c(Cl)cccc1Cl)C1CCC1 | 10.4 µM (active)
3 | CCOc1ccccc1C1CC(c2ccccc2)Nc2nc(N)nn21 (stereo not given) | inactive
4 | CCOC(=O)N1CCN(C(=O)Cc2ccc(-n3c(=S)[nH]c4ccccc4c3=O)cc2)CC1 | 13.1 µM (active)
5 | Cc1ccc(S(=O)(=O)N2CC(C)N(S(C)(=O)=O)C2)cc1 (stereo not given) | inactive
6 | COc1ccc([C@H]2CC(=O)C=C(c3ccc(C)cc3)C2)cc1 | inactive
7 | CCN(CCn1cccn1)C(=O)CC1C(=O)NCCN1Cc1cccc(OC)c1OC (stereo not given) | inactive
8 | COc1ccc(NC(C(=O)Nc2cccc(C(C)=O)c2)c2ccccc2)cc1 (stereo not given) | inactive
9 | CCOC(=O)c1c(N)sc2c1CCCC2=O | inactive
10 | Cc1ccc(-n2c(O)c(C=Nc3ccc(S(=O)(=O)Nc4ncccn4)cc3)c3ccccc3c2=O)cc1C | inactive
11 | CCc1cccc(C)c1N(C(=O)Cn1c(CO)nc2ccccc21)C(C)COC (stereo not given) | inactive
12 | CCC(=O)Nc1cc(C(F)(F)F)ccc1N1CCCC1 | inactive
13 | CC(C)(C)NC(=O)NC(=O)COC(=O)C1c2ccccc2Oc2ccccc21 | inactive
14 | Cc1cccc(C(=O)NNC(=O)CSc2nnc(C(C)C)n2C)c1 | inactive
15 | N#Cc1c(C(F)(F)F)cc(-c2ccccc2)nc1SCC(=O)N1CCOCC1 | inactive
16 | c1ccc(-c2nnc(N3CCOCC3)c3ccccc23)cc1 | inactive
17 | O=C(NCCCN1CCOCC1)c1ccccc1NS(=O)(=O)c1ccc(Br)cc1 | inactive
18 | Cc1ccc(NC(=O)C/C(N)=N/O)cc1Cl | inactive
19 | CCn1ncc(C2=NOC(C(=O)N3CCN(c4ccccc4)CC3)C2)c1C (stereo not given) | inactive
20 | COCCCNC(=O)CNC(=O)c1nn(-c2ccc(OC)cc2)c(=O)c2ccccc12 | inactive
21 | CCNc1ccc(C(=O)OCC(=O)N2c3ccccc3NC(=O)C2(C)C)cc1[N+](=O)[O-] | 9.28 µM (active)
22 | Cc1cccc(NC(=O)NC2(C)CCS(=O)(=O)C2)c1 (stereo not given) | inactive
23 | Cc1csc(=O)n1CC(=O)OCC(=O)N(CC(C)C)c1c(N)n(Cc2ccccc2)c(=O)[nH]c1=O | inactive
24 | CCN(CC)S(=O)(=O)c1ccc(N2CCOCC2)c(NC(=O)C(C)Oc2ccc(F)cc2)c1 (stereo not given) | 14.7 µM (active)
25 | C#CCOCCOCCOCCNc1nc(N2CCN(C(=O)[C@H](CCCCN)n3cc([C@@H](N)C(C)CC)nn3)CC2)nc(N2CCN(C(=O)[C@H](Cc3ccc(O)cc3)n3cc([C@@H](N)C(C)CC)nn3)CC2)n1 (stereo not given in full) | inactive
26 | O=C(c1n[nH]c2c1CCC2)N1CCCC(Nc2cccc(F)c2)C1 (stereo not given) | inactive
27 | C/C(=N\NC(=O)c1cc(-c2ccc(O)cc2)nc2ccccc12)c1cccnc1 | 9.28 µM (active)
28 | O=C(O)c1ccccc1C(=O)NC1=NN(c2ccccc2)CC1 | inactive
29 | COCCN1C(=O)C(=O)/C(=C(/O)c2ccc(S(=O)(=O)N3CCOCC3)cc2)C1c1ccc(O)c(OC)c1 (stereo not given) | inactive
30 | N#Cc1nc(Cc2cccc3ccccc23)oc1NCc1ccc2c(c1)OCO2 | 14.7 µM (active)
